Screens as filed in PubChem BioAssay.
Shown is part of a subset that was picked to be rich in hits.
ID4 binder: binders of human ID4 protein; P47928; small molecule microarray, Flag-ID4 binding, fluorescence F/B; calls only; 31,000 compounds, 1.2% hits; AID 624137; call rule not given here;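 note: a binder raises fluorescence above local background on the spot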
Target sequence (P47928 whole entry, looked up): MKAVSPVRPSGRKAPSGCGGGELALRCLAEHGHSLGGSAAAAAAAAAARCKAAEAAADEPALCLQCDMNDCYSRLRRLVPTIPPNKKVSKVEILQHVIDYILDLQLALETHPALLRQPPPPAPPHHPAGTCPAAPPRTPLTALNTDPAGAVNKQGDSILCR
* = called active by the depositor; i = inactive; + = active, no number.

SMILES	ID4 binder
C[C@H](CO)N1C[C@H](C)[C@H](CN(C)C)Oc2ncc(-c3ccccc3)cc2C1=O	i
CNC[C@@H]1Oc2ccc(NC(=O)Nc3ccc4c(c3)OCO4)cc2C(=O)N([C@@H](C)CO)C[C@H]1C	+
O=C(CSc1nnc(-c2ccc(Cl)cc2)o1)Nc1ccccc1C(F)(F)F	i
Cc1noc(C)c1NC(=O)N(C)C[C@H]1Oc2ccc(NC(=O)NC(C)C)cc2CC(=O)N([C@H](C)CO)C[C@H]1C	i
Cc1ccc(C(=O)Nc2cccc(NC(=O)COc3ccc(Br)cc3)c2)cc1	i
C=CCOC(=O)[C@H]1[C@@H]2C(=O)O[C@@H](c3ccccc3)[C@@H](c3ccccc3)N2[C@@H](c2ccc(OCCOC(=O)[C@H]3C[C@H]4C(=O)N5CCC[C@H]5C(=O)N4[C@H]3c3ccc(O)cc3)cc2)[C@]12C(=O)Nc1ccccc12	i
C[C@H](CO)N1C[C@H](C)[C@H](CN(C)Cc2ccccc2)OCCCC[C@H](C)Oc2ccc(NS(=O)(=O)c3ccccc3)cc2C1=O	i
CCOC(=O)c1c(NC(=O)Cn2ccc([N+](=O)[O-])n2)sc(C)c1C	i
CNC[C@H]1Oc2ccc(NC(=O)Nc3ccc(F)cc3)cc2C(=O)N([C@@H](C)CO)C[C@H]1C	i
O=C(NCCCN1CCOCC1)Nc1ccc(Cl)cc1	i
O=C(COc1ccc(I)cc1)Nc1cc(C(=O)O)cc(C(=O)O)c1	+
C[C@H]1CN([C@@H](C)CO)C(=O)CCCn2nncc2CO[C@H]1CN(C)CC1CCCCC1	i
CCOC(=O)c1c(NC(=O)c2ccc(Cn3cc(Cl)cn3)o2)sc2c1CCCCC2	i
C[C@@H]1CN([C@@H](C)CO)C(=O)c2cc(NC(=O)Nc3ccc4c(c3)OCO4)ccc2O[C@H]1CN(C)Cc1ccncc1	+
COc1ccccc1-c1ccc2c(c1)O[C@H](CN(C)Cc1ccc3c(c1)OCO3)[C@H](C)CN([C@@H](C)CO)S2(=O)=O	i
O=[N+]([O-])c1ccccc1S(=O)(=O)N1CCN(Cc2cccc(OCCO)c2)CC1	i
Cc1ccc(Cl)cc1N(CC(=O)Nc1ccc(C(F)(F)F)cc1)S(C)(=O)=O	i
O=C(O)C1CC=CCC1C(=O)Nc1ccc(Cc2ccncc2)cc1 (stereo not given)	i
Cc1cc(C)c2oc(-c3ccc(NC(=O)COc4ccc([N+](=O)[O-])cc4)cc3)nc2c1	i
COc1ccc(S(=O)(=O)N(C)C[C@H]2Oc3ccc(NC(=O)CCCN(C)C)cc3C(=O)N([C@H](C)CO)C[C@@H]2C)cc1	+
COc1ccc(N2C(=O)CC(SCCc3nc4ccccc4[nH]3)C2=O)cc1 (stereo not given)	i
O=C(CSc1nnc(-c2ccccc2Cl)n1-c1ccccc1)N1CCc2ccccc21	i
Cc1scc2c1N(C(=O)CN1CCN(C)CC1)c1ccccc1NC2=O	i
CNC[C@@H]1OCCCC[C@H](C)Oc2ccc(NS(=O)(=O)c3cn(C)cn3)cc2C(=O)N([C@H](C)CO)C[C@@H]1C	i
CCCCCCC/C=C/C(=O)CCc1ccc(O)c(OC)c1	i
SMILES	ID4 binder
COc1cc(NC(=O)COc2ccc3ccccc3c2Br)c(OC)cc1Cl	i
Cc1nn(C(=O)Cn2ccc([N+](=O)[O-])n2)c(C)c1I	i
Cc1ccc(C(=O)Nc2cccc(OC(=O)c3cc(S(=O)(=O)N4CCCCC4)ccc3Cl)c2)cc1	+
Cc1cc(C)n(CC(O)Cn2ccc3ccccc32)n1 (stereo not given)	+
Cc1nn(CC(=O)Nc2cc(Cl)cc(Cl)c2)c(C)c1[N+](=O)[O-]	i
C[C@@H]1CN([C@H](C)CO)S(=O)(=O)c2ccc(-c3ccc(C(=O)N(C)C)cc3)cc2O[C@@H]1CN(C)Cc1ccccc1C(=O)O	i
O=C(NCc1ccco1)c1ccc(NC(=O)c2ccco2)cc1	i
CC1OC(OC(=O)C2=CC3CC(C)(C)CC34C(C)OC(=O)CC24)C(O)C(O)C1O (stereo not given)	i
C[C@@H]1CN([C@@H](C)CO)C(=O)Cc2cc(NS(=O)(=O)c3ccccc3)ccc2O[C@H]1CN(C)C(=O)Nc1ccccc1	+
COC(=O)c1cc(NC(=O)C(C)N(c2ccc(C)cc2)S(C)(=O)=O)ccc1Cl (stereo not given)	i
CN(C)CCCCCCNC(=O)[C@H]1C[C@H]2C(=O)N3CCC[C@H]3C(=O)N2[C@H]1c1cccc(OCCO)c1	+
CNC[C@H]1Oc2ccc(NC(=O)Cc3cn(C)c4ccccc34)cc2CC(=O)N([C@@H](C)CO)C[C@H]1C	+
C=CCn1c(=S)[nH]c2sc3c(c2c1=O)CC(C)(C)OC3	i
CSc1ccccc1NC(=O)CN(c1ccc(I)cc1)S(C)(=O)=O	i
NCCCCCCNC(=O)[C@H]1C[C@H]2C(=O)N[C@@H](Cc3ccccc3)C(=O)N2[C@H]1c1cccc(OCCO)c1	+
CNC[C@@H]1Oc2ccc(NC(=O)Nc3c(C)noc3C)cc2CC(=O)N([C@@H](C)CO)C[C@@H]1C	i
CC12CCCCC1C1(C=CC(=O)C=C1)C(c1ccccc1)=N2 (stereo not given)	i
CNC[C@@H]1Oc2ccc(NC(=O)Cc3cn(C)c4ccccc34)cc2CC(=O)N([C@@H](C)CO)C[C@H]1C	+
COc1ccc(N(CC(=O)Nc2ccc(I)cc2C)S(C)(=O)=O)cc1Cl	i
CSc1nnc(-c2ccccc2NC(=O)c2ccccc2)c(=O)[nH]1	i
Cc1cc(C(F)(F)F)nc(SCC(=O)Nc2sc3c(c2C#N)CCCC3)n1	i
COc1cccc(NC(=O)CSc2nc(-c3ccccc3)c(-c3ccccc3)[nH]2)c1	i
O=C(CCc1ccc(O)c(O)c1)C[C@H](CCc1ccc(O)c(O)c1)O[C@@H]1OC[C@@H](O)[C@H](O)[C@H]1O	i
CCOc1ccc(Br)cc1C(=O)NCCc1c[nH]c2ccccc12	i
C[C@H](CO)N1C[C@H](C)[C@H](CN(C)C(=O)c2ccccc2)OCc2cn(nn2)CCCC1=O	i
SMILES	ID4 binder
CNC[C@@H]1OCCCC[C@@H](C)Oc2ccc(NS(=O)(=O)c3cccs3)cc2C(=O)N([C@@H](C)CO)C[C@H]1C	+
Cc1ccc(S(=O)(=O)N(C)CC(=O)Nc2ccccc2Cl)cc1	i
Nc1ncnc2c1c1nc3ccccc3nc1n2CCc1ccccc1	i
CC1=CC(=O)CC2[C@@]1(C)CC[C@@H](C)[C@]2(C)CCC(C)CC(=O)O (stereo not given in full)	i
COc1cc(C2NC(=S)NC(C)=C2C(=O)Nc2ccccc2C)c(Br)cc1OCC(=O)O (stereo not given)	i
O=C(Nc1ccc(Cl)cc1)NC(Cc1ccccc1)C(=O)O (stereo not given)	i
Cc1cc(=O)oc2cc(OC(C)C(=O)Nc3sc4c(c3C(N)=O)CCCC4)ccc12 (stereo not given)	+
C=CCOC(=O)[C@@H]1[C@H]2C(=O)O[C@H](c3ccccc3)[C@H](c3ccccc3)N2[C@H](c2ccc(OCCOC(=O)[C@@H]3C[C@@H]4C(=O)N[C@@H](Cc5ccccc5)C(=O)N4[C@@H]3c3ccc(O)cc3)cc2)[C@@]12C(=O)Nc1ccccc12	i
CNC[C@@H]1Oc2ccc(NC(=O)Nc3ccc(F)cc3)cc2C(=O)N([C@H](C)CO)C[C@@H]1C	i
Cc1cc(C)nc(SCc2csc(N)n2)n1	+
C[C@@H]1CN([C@@H](C)CO)C(=O)Cc2cc(NC(=O)Cc3ccccc3)ccc2O[C@H]1CN(C)C(=O)Nc1ccccc1	+
O=C(CCN1C(=O)c2ccccc2S1(=O)=O)Nc1ccc(Oc2ccccc2)cc1	i
COc1ccc2[nH]c(=O)c(CN(C)C(=O)c3cccc(Cl)c3)cc2c1	i
COCCOC(=O)N1C(=O)[C@@]2(c3cc(C#CCNC(N)=O)ccc31)[C@H](C(=O)N1CCc3cc(OC)c(OC)cc3C1)[C@H]1C(=O)O[C@H](c3ccccc3)[C@H](c3ccccc3)N1[C@@H]2c1ccccc1OCCO	i
C[C@H](CO)N1C[C@H](C)[C@@H](CN(C)C)Oc2ccc(NC(=O)Nc3ccc4c(c3)OCO4)cc2C1=O	i
CC(C)C[C@@H]1NC(=O)[C@H]2C[C@@H](C(=O)NCCCCCNC(=O)CS)[C@@H](c3cccc(OCCO)c3)N2C1=O	i
CCOc1c(S(=O)(=O)NCc2ccco2)ccc(Cl)c1Cl	i
CCn1c(SCC(=O)Nc2ccc(F)cc2)nnc1-c1cccs1	i
NC(=O)c1c(NC(=O)C2CC(=O)OC23CCCCC3)sc2c1CCCCC2 (stereo not given)	i
Cc1ccc(NC(=O)CSc2nnc(-c3ccncc3)n2C)c(Br)c1	i
COc1ccc(NC(=O)C(Cc2ccccc2)N2C(=O)c3ccccc3C2=O)cc1 (stereo not given)	i
